# Results published in PubChem BioAssay (NCI).
# Compounds without any hit were thinned out: in the full panel of roughly 83,000, 20% have a hit.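 Compound tested at a single concentration for 48 hours in 96-well plates; a percent growth value below 10 was scored as active.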 The source made the active and inactive calls.
# Test system: NCI/ADR-RES ovarian
# Assay: NCI-60 one-dose screen, 48 h (100 = growth as untreated, 0 = no growth, -100 = all killed)
# Conditions: 10 µM unless noted
row,SMILES,growth
1,Cn1cc(C(=O)c2nc(-c3c[nH]c4ccc(F)cc34)no2)c2cc(F)ccc21,84% (inactive)
2,c1ccc(Cn2cc(-c3nc4ccccc4s3)c3cccnc32)cc1,98.6% (inactive)
3,O=[N+]([O-])c1ccccc1/C=N\NC(=S)N/N=C/c1ccccc1[N+](=O)[O-],14.4% (inactive)
4,Cn1cc(C(=O)c2nc(-c3c[nH]c4ccc(Br)cc34)no2)c2cc(F)ccc21,94.1% (inactive)
5,Cc1cc(N2CCN(C)CC2)nc(NC2CCCC(Nc3ccnc4cc(Cl)ccc34)C2)n1 (stereo not given),18.7% (inactive)
6,COCCNc1ccc2c3c(cccc13)C(=O)N(CCN(C)C)C2=O,31.4% (inactive)
7,FC(F)(F)c1[nH]ncc1-c1nc2ccc3n[nH]c(C#Cc4cccnc4)c3c2c2c1CCCC2,72.1% (inactive)
8,Cc1ccc(/C=C2\SC(=S)N(CC(=O)NCCCN3CCOCC3)C2=O)cc1,96.5% (inactive)
9,Cc1ncc(C(=O)Nc2ccc(CN3CCN(C)CC3)c(C(F)(F)F)c2)cc1C#Cc1cnc2cccnn12,8.62% (active)
10,CC(C)(C)CC(C)(C)c1ccc(OCCOCC[N+](C)(C)Cc2ccccc2)cc1,112% (inactive)
11,O=C1Nc2c(ccc(Cl)c2Cl)/C1=C\c1cc(C(F)(F)F)cc(C(F)(F)F)c1,8.35% (active)
12,COc1ccc(-n2nc(C)c3c(Nc4ccc(NC(=O)Nc5cc(C(F)(F)F)ccc5F)cc4)ncnc32)cc1,24.1% (inactive)
13,CC1=CC(C)(C)Nc2ccc(Cc3ccc4c(c3)C(C)=CC(C)(C)N4)cc21,100% (inactive)
14,Clc1ccc2c(NCCNc3nc(N4CCCCC4)nc4ccccc34)ccnc2c1,25.4% (inactive)
15,Cc1ccc(C(SCC(N)C(=O)O)(c2ccccc2)c2ccc(C)cc2)cc1 (stereo not given),7.01% (active)
16,CCN1CCN(c2nc(NCCNc3ccnc4cc(Cl)ccc34)c3ccccc3n2)CC1,70.3% (inactive)
17,CCN(CC)S(=O)(=O)c1ccc(OC)c(NC(=O)c2[nH]c(C)c3c2CCCCC3=O)c1,40.2% (inactive)
18,CCCc1cc(=O)n2c(C(=O)Nc3cccc(C(=O)OCC)c3)c(C(=O)Nc3ccc(F)cc3)sc2n1,47.3% [30 µM] (inactive)

row,SMILES,growth
1,OC(COc1cccc2ccccc12)CN1CCN(c2ccccc2Cl)CC1 (stereo not given),89.4% (inactive)
2,Clc1ccc2nc3nc4ccc[nH]c4cc3c2c1,88.3% (inactive)
3,CN(C)C(=S)N=Nc1c(O)[nH]c2ccccc12,-11.6% (active)
4,Cc1cn2c(/C=C3/C(=O)Nc4c3ccc3ccccc43)c(C(F)(F)F)nc2s1,5.22% (active)
5,COc1ccc(C(=S)N2CCN(c3cccc(Cl)c3)CC2)cc1,104% (inactive)
6,C#CCOc1ccc2ncnc(Nc3cccc(CNC(=O)CCl)c3)c2c1,90.3% [8.25 µM] (inactive)
7,O=c1c2c3c(sc2nc(N/N=C/c2cn(-c4ccccc4)nc2-c2ccc(Cl)cc2)n1Cc1ccccc1)CCCC3,108% (inactive)
8,O=C(CN1C(=O)/C(=C/c2ccc(Cl)cc2)SC1=S)NCCCN1CCOCC1,99.9% (inactive)
9,CN(C)c1ccc(NC(=O)c2ccc(/C=C/C(=O)c3ncc[nH]3)cc2)cc1,64% (inactive)
10,CN1CCN=C1c1ccc(NC(=O)c2ccc(C(=O)Nc3ccc(C4=NCCN4C)cc3)cc2)cc1,100% (inactive)
11,O=c1cc(CSc2nnc(SCc3cc(=O)oc4c3ccc3ccccc34)o2)c2ccc3ccccc3c2o1,94.4% (inactive)
12,Oc1ccccc1-c1nnc(CNc2ccc(Cl)cc2)o1,13.4% (inactive)
13,CCN(CC)c1ccc(/C=N\NC(=O)/C=C/C=C/c2ccc3c(c2)OCO3)c(O)c1,17.6% (inactive)
14,O=C(Cc1ccc(/C=C/C(=O)c2ncc[nH]2)cc1)Nc1ccc(F)cc1,14.5% (inactive)
15,CSc1ccc(-c2n[nH]nc2-c2cc3ccccc3s2)cc1,22.8% (inactive)
16,CC(C)(C)N1CCC1CN (stereo not given),113% (inactive)
17,Cc1cc(N2CCCCCC2)nc(NC2CCCC(Nc3ccnc4cc(Cl)ccc34)C2)n1 (stereo not given),-72.2% (active)
